# In the supplement of paper PMC10849652:
# Targets with a hit are over-represented here; the source holds about 7,900 in all. About 0.6% of all pairs of compound and target were hits. A number with no mark means an inactive call.
# Columns and labels:
# Assay in all cases: log2 fold change, soluble protein after heating vs DMSO (PISA); higher = thermal stabilisation; K562 cells, 10 uM, 30 min; active = over 0.2 and 3.5 SD of the protein, either way, in both replicates (recomputed)
# bafetinib = compound: Cc1ccc(NC(=O)c2ccc(CN3CC[C@H](N(C)C)C3)c(C(F)(F)F)c2)cc1Nc1nccc(-c2cncnc2)n1 [bafetinib]
# Summary of the method: (§1)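 Aliquots of K562 cells (2×10^6 cells/mL) treated with 10 μM compound for 30 min were heated for 3 min over 48°C-58°C. After pooling and extraction in PBS with 0.5% NP-40 at 4°C, soluble protein from a 21,000xg, 90 min spin was quantified by TMTpro 16plex LC-MS/MS with channel sums equalised. Thermal stability is expressed against control samples, from duplicates, as a log2 fold change.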
# [1] = compound: Cc1cccc(CC(=O)N2CCc3c2ccc(-c2cn(C)c4ncnc(N)c24)c3F)n1
# Summary of the method: as §1
# nilotinib = compound: Cc1cn(-c2cc(NC(=O)c3ccc(C)c(Nc4nccc(-c5cccnc5)n4)c3)cc(C(F)(F)F)c2)cn1 [nilotinib]
# Summary of the method: as §1
# [2] = compound: Cc1nc(Nc2n[nH]c3c2CN(C(=O)N[C@H](CN(C)C)c2ccccc2)C3(C)C)c2sccc2n1
# Summary of the method: as §1
# dasatinib = compound: Cc1nc(Nc2ncc(C(=O)Nc3c(C)cccc3Cl)s2)cc(N2CCN(CCO)CC2)n1 [dasatinib]
# Summary of the method: as §1
# [3] = compound: Cc1ncc(-c2ccnc(Nc3ccc(S(C)(=O)=O)cc3)n2)n1C(C)C
# Summary of the method: as §1
# [4] = compound: Cn1cc(-c2ccc3c(c2)CCN3C(=O)Cc2cccc(C(F)(F)F)c2)c2c(N)ncnc21
# Summary of the method: as §1
# [5] = compound: Cn1cc(-c2ccc3nnc(C(F)(F)c4ccc5ncccc5c4)n3n2)cn1
# Summary of the method: as §1
# tipifarnib = compound: Cn1cncc1[C@@](N)(c1ccc(Cl)cc1)c1ccc2c(c1)c(-c1cccc(Cl)c1)cc(=O)n2C [tipifarnib]
# Summary of the method: as §1
# mubritinib = compound: FC(F)(F)c1ccc(/C=C/c2nc(COc3ccc(CCCCn4ccnn4)cc3)co2)cc1 [mubritinib]
# Summary of the method: as §1
# Sequence of UniProt Q8WX92 (Q8WX92 whole entry, looked up): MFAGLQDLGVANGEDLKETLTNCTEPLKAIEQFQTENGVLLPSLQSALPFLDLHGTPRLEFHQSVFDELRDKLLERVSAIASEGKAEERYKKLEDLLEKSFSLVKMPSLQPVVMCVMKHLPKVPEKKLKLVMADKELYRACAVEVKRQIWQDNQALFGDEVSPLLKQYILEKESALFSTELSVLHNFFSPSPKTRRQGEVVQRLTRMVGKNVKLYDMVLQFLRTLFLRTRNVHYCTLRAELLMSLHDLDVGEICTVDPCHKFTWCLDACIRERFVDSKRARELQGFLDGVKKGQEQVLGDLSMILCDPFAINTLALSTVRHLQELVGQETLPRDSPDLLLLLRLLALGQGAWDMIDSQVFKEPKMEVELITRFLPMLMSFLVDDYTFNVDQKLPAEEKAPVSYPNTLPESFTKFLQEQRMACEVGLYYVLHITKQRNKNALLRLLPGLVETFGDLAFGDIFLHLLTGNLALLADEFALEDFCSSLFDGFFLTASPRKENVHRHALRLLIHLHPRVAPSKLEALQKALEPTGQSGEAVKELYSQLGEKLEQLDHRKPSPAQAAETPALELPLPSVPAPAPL
# Sequence of UniProt Q9Y2I1 (Q9Y2I1 whole entry, looked up): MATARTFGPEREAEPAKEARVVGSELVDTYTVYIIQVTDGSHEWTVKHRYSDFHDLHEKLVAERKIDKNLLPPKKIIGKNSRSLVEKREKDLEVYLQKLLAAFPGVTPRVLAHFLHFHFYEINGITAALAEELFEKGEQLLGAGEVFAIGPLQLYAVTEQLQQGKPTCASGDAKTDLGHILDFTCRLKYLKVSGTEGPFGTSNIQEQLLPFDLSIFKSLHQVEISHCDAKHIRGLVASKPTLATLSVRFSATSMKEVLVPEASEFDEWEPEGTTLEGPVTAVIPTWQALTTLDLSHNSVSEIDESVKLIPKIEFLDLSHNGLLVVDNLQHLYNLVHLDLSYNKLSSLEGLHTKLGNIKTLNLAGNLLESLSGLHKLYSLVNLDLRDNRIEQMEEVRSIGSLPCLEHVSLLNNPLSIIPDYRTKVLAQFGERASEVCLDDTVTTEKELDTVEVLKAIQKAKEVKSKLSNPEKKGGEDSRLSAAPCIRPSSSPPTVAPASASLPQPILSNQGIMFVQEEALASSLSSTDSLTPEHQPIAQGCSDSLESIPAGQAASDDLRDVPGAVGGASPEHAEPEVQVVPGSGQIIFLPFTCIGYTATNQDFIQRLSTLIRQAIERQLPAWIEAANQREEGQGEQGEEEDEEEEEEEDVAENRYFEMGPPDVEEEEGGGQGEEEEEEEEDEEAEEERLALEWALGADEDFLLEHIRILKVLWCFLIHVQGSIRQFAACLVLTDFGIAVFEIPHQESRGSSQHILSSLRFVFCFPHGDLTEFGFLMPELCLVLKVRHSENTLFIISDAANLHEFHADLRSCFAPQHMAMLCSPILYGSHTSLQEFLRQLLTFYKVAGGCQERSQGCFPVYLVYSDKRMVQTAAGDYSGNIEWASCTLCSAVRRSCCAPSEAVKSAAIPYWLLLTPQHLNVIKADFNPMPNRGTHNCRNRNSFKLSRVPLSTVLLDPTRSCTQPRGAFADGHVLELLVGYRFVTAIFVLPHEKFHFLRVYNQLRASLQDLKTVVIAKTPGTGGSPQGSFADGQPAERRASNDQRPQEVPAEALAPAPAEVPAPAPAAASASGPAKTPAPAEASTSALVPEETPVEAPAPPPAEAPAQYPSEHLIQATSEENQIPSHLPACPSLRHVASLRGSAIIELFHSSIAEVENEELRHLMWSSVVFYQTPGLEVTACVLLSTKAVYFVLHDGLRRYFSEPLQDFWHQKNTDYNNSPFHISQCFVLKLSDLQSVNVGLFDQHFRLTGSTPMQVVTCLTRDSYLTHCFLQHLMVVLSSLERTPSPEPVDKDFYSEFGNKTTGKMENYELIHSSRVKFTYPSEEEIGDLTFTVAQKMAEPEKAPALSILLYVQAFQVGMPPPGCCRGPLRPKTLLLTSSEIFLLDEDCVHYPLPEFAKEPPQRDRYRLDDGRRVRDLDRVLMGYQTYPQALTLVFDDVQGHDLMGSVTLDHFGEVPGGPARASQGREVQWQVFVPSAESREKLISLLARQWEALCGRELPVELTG
# Sequence of UniProt O43181 (O43181 whole entry, looked up): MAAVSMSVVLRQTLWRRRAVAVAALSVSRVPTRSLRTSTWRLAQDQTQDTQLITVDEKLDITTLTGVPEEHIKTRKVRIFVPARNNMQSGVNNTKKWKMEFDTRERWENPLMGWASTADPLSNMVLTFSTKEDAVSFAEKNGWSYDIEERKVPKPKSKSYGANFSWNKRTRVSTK
# Sequence of UniProt Q8N573 (Q8N573 whole entry, looked up): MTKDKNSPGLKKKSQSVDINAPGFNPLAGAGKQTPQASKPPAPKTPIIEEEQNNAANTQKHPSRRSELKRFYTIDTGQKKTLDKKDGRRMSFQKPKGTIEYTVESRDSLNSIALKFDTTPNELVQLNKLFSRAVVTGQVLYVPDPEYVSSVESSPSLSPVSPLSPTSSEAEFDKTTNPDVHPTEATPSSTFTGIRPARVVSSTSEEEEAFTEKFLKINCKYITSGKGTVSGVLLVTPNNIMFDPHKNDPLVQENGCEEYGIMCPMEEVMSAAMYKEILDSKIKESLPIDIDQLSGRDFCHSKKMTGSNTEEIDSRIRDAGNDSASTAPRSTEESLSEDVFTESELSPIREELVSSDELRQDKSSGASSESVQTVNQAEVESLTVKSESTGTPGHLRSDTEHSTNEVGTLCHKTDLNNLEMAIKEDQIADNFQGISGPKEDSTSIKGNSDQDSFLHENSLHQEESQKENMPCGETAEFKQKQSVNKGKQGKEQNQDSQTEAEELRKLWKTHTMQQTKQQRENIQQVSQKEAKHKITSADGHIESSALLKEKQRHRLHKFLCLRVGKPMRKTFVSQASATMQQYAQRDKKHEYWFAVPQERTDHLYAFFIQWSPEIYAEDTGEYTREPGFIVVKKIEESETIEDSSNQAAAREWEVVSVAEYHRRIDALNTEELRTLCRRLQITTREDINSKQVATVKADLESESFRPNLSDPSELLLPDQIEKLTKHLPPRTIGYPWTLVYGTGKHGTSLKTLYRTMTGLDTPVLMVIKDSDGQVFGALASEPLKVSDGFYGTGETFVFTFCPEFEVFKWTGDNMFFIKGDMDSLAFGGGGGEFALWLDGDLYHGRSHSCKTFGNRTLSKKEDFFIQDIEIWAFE
# Sequence of UniProt Q16621 (Q16621 whole entry, looked up): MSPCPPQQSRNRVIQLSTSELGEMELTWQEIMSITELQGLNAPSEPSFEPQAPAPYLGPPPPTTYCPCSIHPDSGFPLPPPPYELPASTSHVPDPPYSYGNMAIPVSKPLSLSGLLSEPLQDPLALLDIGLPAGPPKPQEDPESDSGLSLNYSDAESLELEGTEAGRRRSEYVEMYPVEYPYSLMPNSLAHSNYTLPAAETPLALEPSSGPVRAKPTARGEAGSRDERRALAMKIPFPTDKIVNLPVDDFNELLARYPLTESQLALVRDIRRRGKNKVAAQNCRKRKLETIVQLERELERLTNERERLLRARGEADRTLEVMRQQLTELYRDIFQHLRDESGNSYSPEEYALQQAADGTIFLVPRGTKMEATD
# Sequence of UniProt Q96T76 (Q96T76 whole entry, looked up): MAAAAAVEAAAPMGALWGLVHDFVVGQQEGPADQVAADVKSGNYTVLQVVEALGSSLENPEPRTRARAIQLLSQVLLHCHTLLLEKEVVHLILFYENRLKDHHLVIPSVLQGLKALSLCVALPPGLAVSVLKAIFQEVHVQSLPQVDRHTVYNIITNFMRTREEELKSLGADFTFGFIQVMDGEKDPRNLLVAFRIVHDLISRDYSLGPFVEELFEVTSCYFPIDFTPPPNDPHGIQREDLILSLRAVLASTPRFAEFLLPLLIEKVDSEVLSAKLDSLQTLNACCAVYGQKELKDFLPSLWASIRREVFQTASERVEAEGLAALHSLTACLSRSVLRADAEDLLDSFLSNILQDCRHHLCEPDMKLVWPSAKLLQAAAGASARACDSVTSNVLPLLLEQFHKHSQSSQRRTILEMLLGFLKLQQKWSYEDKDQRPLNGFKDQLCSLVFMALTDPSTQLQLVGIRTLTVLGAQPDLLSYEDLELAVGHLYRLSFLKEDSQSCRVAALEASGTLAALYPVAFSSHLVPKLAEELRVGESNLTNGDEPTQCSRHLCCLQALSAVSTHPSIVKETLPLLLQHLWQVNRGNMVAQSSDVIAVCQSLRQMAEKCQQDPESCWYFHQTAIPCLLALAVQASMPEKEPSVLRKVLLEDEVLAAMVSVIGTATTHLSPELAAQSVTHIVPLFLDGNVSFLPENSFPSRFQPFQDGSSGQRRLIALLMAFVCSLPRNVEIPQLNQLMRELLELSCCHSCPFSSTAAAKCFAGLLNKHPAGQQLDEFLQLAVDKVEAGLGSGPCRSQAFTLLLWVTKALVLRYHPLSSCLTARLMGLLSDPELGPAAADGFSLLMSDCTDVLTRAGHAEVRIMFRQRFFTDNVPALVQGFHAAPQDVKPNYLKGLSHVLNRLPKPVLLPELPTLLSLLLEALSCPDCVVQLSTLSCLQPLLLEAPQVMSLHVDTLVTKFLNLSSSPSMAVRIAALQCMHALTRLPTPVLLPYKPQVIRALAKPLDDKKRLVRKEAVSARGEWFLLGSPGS
# Sequence of UniProt Q9Y605 (Q9Y605 whole entry, looked up): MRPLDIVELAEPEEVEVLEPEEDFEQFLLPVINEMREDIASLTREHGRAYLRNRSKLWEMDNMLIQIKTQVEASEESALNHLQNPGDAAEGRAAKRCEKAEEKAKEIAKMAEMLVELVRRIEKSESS
# Sequence of UniProt P15531 (P15531 whole entry, looked up): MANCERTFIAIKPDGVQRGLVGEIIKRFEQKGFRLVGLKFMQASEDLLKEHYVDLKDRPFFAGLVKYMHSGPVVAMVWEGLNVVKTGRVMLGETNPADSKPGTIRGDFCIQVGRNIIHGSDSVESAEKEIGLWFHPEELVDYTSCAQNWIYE
# Sequence of UniProt P84157 (P84157 whole entry, looked up): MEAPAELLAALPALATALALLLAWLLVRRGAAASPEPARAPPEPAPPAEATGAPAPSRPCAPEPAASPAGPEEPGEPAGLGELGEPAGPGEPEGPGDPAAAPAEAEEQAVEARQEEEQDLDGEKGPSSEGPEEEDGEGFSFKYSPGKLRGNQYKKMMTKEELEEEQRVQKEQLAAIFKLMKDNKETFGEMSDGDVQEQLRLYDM
Target,log2 fold change (bafetinib),log2 fold change [1],log2 fold change (nilotinib),log2 fold change [2],log2 fold change (dasatinib),log2 fold change [3],log2 fold change [4],log2 fold change [5],log2 fold change (tipifarnib),log2 fold change (mubritinib)
MSH3 (UniProt P20585),-0.012,0.051,-0.046,-0.014,-0.038,0.052,-0.032,0.009,-0.029,0.167
NECTIN2 (UniProt Q92692),0.03,-0.023,-0.023,0.022,-0.017,0.055,0.096,0.009,0.008,0.023
OXR1 (UniProt Q8N573),-0.098,-0.063,0.079,-0.004,-0.034,-0.023,0.081,0.013,-0.038,0.05
NUP107 (UniProt P57740),-0.013,0.716 (active),-0.027,-0.012,-0.12,-0.145,-0.077,-0.008,-0.026,-0.036
NCL (UniProt P19338),0.272,0,-0.033,0.026,0.209,0.051,-0.445,-0.237,0.225,-0.325
NME1 isoform 2 (UniProt P15531),0.011,-0.175,-0.115,0.182,-0.286,-0.003,0.088,-0.013,0.06,-0.103
NPEPPS (UniProt P55786),0.031,0.011,0.002,0.121,-0.083,-0.063,0.085,0.02,-0.032,0.102
MRPS12 (UniProt O15235),0.269,0.146,-0.161,0.073,0.062,-0.024,-0.045,0.111,-0.082,0.143
MRPS35 (UniProt P82673),0.038,0.115,-0.134,0.088,-0.004,-0.071,-0.039,0.017,0.024,0.091
MNAT1 (UniProt P51948),-0.072,0.011,-0.033,0.023,-0.002,-0.031,0.018,0,0.025,0.032
MT-ND2 (UniProt P03891),0,-0.173,-0.006,0.018,-0.459 (active),-0.171,0.279,0.11,0.383,-0.01
NELFB isoform 2 (UniProt Q8WX92),-0.088,0.046,-0.135,-0.123,-0.189,0.05,0.032,0.014,-0.081,0.03
OTULIN (UniProt Q96BN8),-0.039,0.066,-0.091,-0.124,-0.169,0.033,-0.051,0.235,-0.081,0.152
NDUFS4 (UniProt O43181),-0.083,0.017,0.039,0.015,0.087,-0.047,0.025,-0.049,0.202,0.058
NFE2 (UniProt Q16621),-0.048,-0.13,-0.063,-0.068,-0.016,-0.071,-0.051,-0.08,-0.066,0.026
OSBPL8 (UniProt Q9BZF1),0.182,0.049,0.295,-0.086,0.066,-0.047,-0.225,-0.093,-0.117,0.108
MOV10 (UniProt Q9HCE1),0.068,0,0.035,0.041,0.111,0.068,-0.055,-0.101,0.091,-0.014
NSUN2 (UniProt Q08J23),-0.059,0.056,-0.038,-0.271,-0.146,-0.222,-0.034,-0.053,-0.033,-0.045
MRPS31 (UniProt Q92665),0.066,0.042,-0.041,0.093,-0.012,0.065,0.078,0.027,-0.002,0.138
NOP58 (UniProt Q9Y2X3),0.146,-0.154,0.03,-0.194,0.266,-0.142,-0.194,-0.093,0.067,-0.071
MRPS33 (UniProt Q9Y291),0.123,0.125,-0.129,0.064,0.031,-0.04,-0.033,0.028,-0.003,0.106
MMS19 isoform 8 (UniProt Q96T76),-0.014,0.092,-0.038,-0.027,-0.205,-0.002,-0.021,0.02,-0.055,-0.019
MRFAP1 (UniProt Q9Y605),-0.045,-0.08,-0.174,-0.064,-0.054,0.051,-0.024,0.011,-0.261,-0.075
MORC3 (UniProt Q14149),-0.014,0.009,-0.173,0.09,-0.154,0.105,0.011,-0.026,0.006,-0.212
MRPS18B (UniProt Q9Y676),0.125,0.055,-0.154,0.098,-0.024,-0.342,0.005,0.081,-0.059,0.172
NEU1 (UniProt Q99519),-0.212,0.171,-0.051,-0.009,0.019,-0.147,-0.04,0.01,0.072,-0.031
NCAPD2 (UniProt Q15021),0.03,0.045,-0.078,-0.071,-0.159,0.08,-0.035,0.018,-0.148,0.033
MRPS9 (UniProt P82933),0.106,0.067,-0.094,0.008,-0.023,-0.024,-0.073,0.057,-0.025,0.085
MXRA7 (UniProt P84157),-0.074,-0.075,-0.02,-0.057,0.042,0.057,0.03,-0.042,0.018,0.002
NISCH (UniProt Q9Y2I1),-0.053,0.053,-0.138,-0.158,-0.233,-0.324,-0.002,-0.02,-0.03,-0.009
